Activity calls are given as the source filed them. Unless noted, the rule behind the calls is not given here.
Assays:
[1] = HepG2 liver cancer cell viability effects, profiling panel, resazurin fluorescence, 24 h, PK04 Diversity Set (AID 1172); settings: higher = more signal; note: test concentration not given here
[2] = basal S. cerevisiae growth modulation, no modifier, primary screen, OD600, strain BY4716, 24 h, basal condition (AID 1173); settings: OD600, 24 h, higher = more signal, called active from +8 up or from −8 down
[3] = MM1S myeloma cell viability, profiling panel, resazurin fluorescence, basal, 24 h, PK04 Diversity Set (AID 1174); settings: higher = more signal, called active from +8 up or from −8 down;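 note: MM1S multiple myeloma cell line; test concentration not given here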
[4] = molecular target: Dihydroorotate dehydrogenase (quinone), mitochondrial (Plasmodium falciparum (isolate 3D7)) (UniProt Q08210); test: PfDHODH enzyme inhibitors, primary screen, biochemical, C-terminal His tag, absorbance 600 nm (AID 1175); settings: DCIP absorbance 600 nm, higher = more signal, called active from +8 up or from −8 down;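 note: recombinant parasite enzyme with a five histidine tag at its C terminus; test concentration not given here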
Dihydroorotate dehydrogenase (quinone), mitochondrial (Plasmodium falciparum (isolate 3D7)), sequence (Q08210 whole entry, looked up): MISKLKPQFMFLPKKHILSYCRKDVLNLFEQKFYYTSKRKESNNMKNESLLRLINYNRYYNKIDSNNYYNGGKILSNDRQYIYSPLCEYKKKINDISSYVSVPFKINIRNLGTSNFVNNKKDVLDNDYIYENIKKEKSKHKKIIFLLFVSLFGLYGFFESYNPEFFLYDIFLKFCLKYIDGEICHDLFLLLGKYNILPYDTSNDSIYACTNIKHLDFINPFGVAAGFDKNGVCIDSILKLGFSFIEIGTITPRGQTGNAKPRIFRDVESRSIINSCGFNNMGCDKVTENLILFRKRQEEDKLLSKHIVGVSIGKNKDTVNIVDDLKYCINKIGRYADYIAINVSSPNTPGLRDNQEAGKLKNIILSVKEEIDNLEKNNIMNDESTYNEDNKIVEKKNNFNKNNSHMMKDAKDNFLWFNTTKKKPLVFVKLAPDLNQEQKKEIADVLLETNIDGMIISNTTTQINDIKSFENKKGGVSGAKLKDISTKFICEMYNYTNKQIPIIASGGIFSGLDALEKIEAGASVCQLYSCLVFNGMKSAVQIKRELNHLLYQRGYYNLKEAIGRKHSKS

[5] = P. aeruginosa biofilm formation inhibitors, primary screen, strain PAO1, LB-PBS medium, absorbance 600 nm (AID 1176); note: test concentration not given here; settings: P. aeruginosa PAO1 growth/biofilm, A600, 12 h; higher = more signal
[6] = S. cerevisiae RM11-1a growth modifiers, primary screen, strain RM11-1a, OD600, basal, 24 h (AID 1177); settings: OD600, 24 h, higher = more signal, called active from +8 up or from −8 down;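 note: cultures grown under basal conditions with no added stressor; test concentration not given here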
[7] = E. coli acrAB mutant growth effects, primary screen, E. coli filamentation inducers, strain DRC39, OD650, 24 h (AID 1178); settings: higher = more signal, called active from +8 up or from −8 down;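 note: growth measured as culture turbidity by optical density at 650 nm; test concentration not given here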
[8] = E. coli acrAB mutant growth effects, primary screen, E. coli filamentation inducers, strain DRC39, OD650, 48 h (AID 1179);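 note: screen aims at cell division blockers that make cells filament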; settings: E. coli DRC39 delta-acrAB growth, higher = more signal, called active from +8 up or from −8 down
[9] = RPMI8226 myeloma cell viability, profiling panel, resazurin fluorescence, basal, 24 h, PK04 Diversity Set (AID 1180); settings: higher = more signal;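 note: RPMI8826 multiple myeloma cell line at 5000 cells per well; test concentration not given here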
[10] = molecular target: E3 ubiquitin-protein ligase XIAP (Homo sapiens) (UniProt P98170); test: XIAP binders, primary screen, biophysical, small-molecule microarray, fluorescence 635 nm (AID 1181); settings: small-molecule microarray binding, higher = more signal;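 note: score merges 667 nm emission and signal to noise over triplicate slides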
E3 ubiquitin-protein ligase XIAP (Homo sapiens), sequence (P98170 whole entry, looked up): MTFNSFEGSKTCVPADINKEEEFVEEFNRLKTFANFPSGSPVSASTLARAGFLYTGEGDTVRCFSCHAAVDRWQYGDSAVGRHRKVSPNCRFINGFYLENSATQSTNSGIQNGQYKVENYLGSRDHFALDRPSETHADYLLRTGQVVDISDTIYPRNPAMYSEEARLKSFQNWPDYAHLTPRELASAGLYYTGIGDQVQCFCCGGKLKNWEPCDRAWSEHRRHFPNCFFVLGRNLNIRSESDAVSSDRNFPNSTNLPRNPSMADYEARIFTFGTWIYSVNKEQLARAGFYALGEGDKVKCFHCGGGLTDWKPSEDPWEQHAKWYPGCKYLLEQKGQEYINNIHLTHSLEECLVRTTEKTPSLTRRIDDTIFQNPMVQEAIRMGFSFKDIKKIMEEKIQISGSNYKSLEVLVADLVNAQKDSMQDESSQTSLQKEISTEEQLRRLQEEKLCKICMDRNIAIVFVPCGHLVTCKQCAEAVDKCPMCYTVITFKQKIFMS

Row | Compound | z-score [1] | z-score [2] | z-score [3] | composite z-score [4] | z-score [5] | z-score [6] | z-score [7] | z-score [8] | z-score [9] | composite z-score [10]
1 | COCCOC(=O)N1C(=O)[C@@]2(c3ccccc31)[C@H](C(=O)Nc1nc3ccccc3s1)[C@H]1C(=O)O[C@H](c3ccccc3)[C@H](c3ccccc3)N1[C@@H]2c1ccc(OCCO)cc1 | 0.353 | 1.42 (inactive) | -0.477 (inactive) | -0.691 (inactive) | 3.49 (inactive) | 1.75 (inactive) | 0.0253 (inactive) | -0.383 (inactive) | -0.162 | 0.0641
2 | COc1cc2c(cc1OC)CN(C(=O)[C@@H]1[C@H]3C(=O)O[C@H](c4ccccc4)[C@H](c4ccccc4)N3[C@H](c3ccccc3OCCO)[C@@]13C(=O)Nc1ccc(C#CCNC(N)=O)cc13)CC2 | 0.0227 | 0.74 (inactive) | -0.148 (inactive) | -0.839 (inactive) | 2.93 (inactive) | 3 (inactive) | 1.13 (inactive) | 1.31 (inactive) | 0.088 | 0.153
3 | COCCOC(=O)N1C(=O)[C@@]2(c3ccccc31)[C@H](c1ccc(O)cc1)N1[C@H](c3ccccc3)[C@H](c3ccccc3)OC(=O)[C@H]1[C@@H]2C(=O)N1CCc2cc(OC)c(OC)cc2C1 | 0.129 | 0.0332 (inactive) | 0.612 (inactive) | -0.888 (inactive) | 0.759 (inactive) | -0.33 (inactive) | 0.919 (inactive) | 1.3 (inactive) | 0.471 | -0.0841
4 | CC(C)OC(=O)CC(=O)CC(O)c1ccc(C#N)cc1 (stereo not given) | 0.602 | -0.0106 (inactive) | 0.8 (inactive) | -1.12 (inactive) | -0.088 (inactive) | -0.608 (inactive) | -0.0611 (inactive) | 1.44 (inactive) | 1.43 | -0.194
5 | COCCOC(=O)N1C(=O)[C@@]2(c3cc(C#CC4=CCCCC4)ccc31)[C@H](C(=O)NC[C@H](O)c1ccccc1)[C@H]1C(=O)O[C@H](c3ccccc3)[C@H](c3ccccc3)N1[C@@H]2c1ccc(O)cc1 | -0.789 | -0.571 (inactive) | -0.925 (inactive) | 0.409 (inactive) | 1.01 (inactive) | 1.55 (inactive) | -0.237 (inactive) | 0.174 (inactive) | -1.73 | -0.02
6 | COc1ccc(CCNC(=O)[C@@]2(Sc3ccc(C)cc3)CC(=O)N(Cc3ccccc3Cl)[C@@H]2c2ccc(CO)cc2I)cc1 | 0.254 | -4.37 (inactive) | -2.75 (inactive) | -0.725 (inactive) | 0.379 (inactive) | -1.37 (inactive) | 0.853 (inactive) | 1.36 (inactive) | -1.71 | 0.0512
7 | COc1ccc(C#Cc2ccc3c(c2)[C@]2(C(=O)N3)[C@H](c3ccc(O)cc3)N3[C@H](c4ccccc4)[C@H](c4ccccc4)OC(=O)[C@H]3[C@@H]2C(=O)N2CCCCCCC2)cc1 | -0.527 | -1.15 (inactive) | 0.0901 (inactive) | -1.4 (inactive) | 1.44 (inactive) | -0.404 (inactive) | -0.525 (inactive) | -0.469 (inactive) | 0.326 | 0.536
8 | O=C(O)[C@@]1(Cc2ccccc2)N=C(c2ccc(OCCCO)cc2)O[C@H]1c1ccccc1 | 0.712 | -1.12 (inactive) | 0.551 (inactive) | 1.22 (inactive) | -0.692 (inactive) | 0.291 (inactive) | 0.24 (inactive) | 1.34 (inactive) | 0.655 | -0.0095
9 | CC1CC/C=C\[C@H]2OC34C=CCN(Cc5ccccc5)C(=O)[C@H]3N(CCCCCO)C(=O)[C@@H]4C2C(=O)O1 (stereo not given in full) | -0.0371 | -0.308 (inactive) | 0.521 (inactive) | -0.419 (inactive) | -0.565 (inactive) | 0.0882 (inactive) | 0.443 (inactive) | 0.667 (inactive) | 0.461 | -0.0062
10 | N[C@@H](Cc1ccccc1)Cn1cc(-c2ccccc2)nn1 | -0.473 | -2.26 (inactive) | -0.29 (inactive) | 1.11 (inactive) | 0.444 (inactive) | -0.519 (inactive) | 0.405 (inactive) | -0.679 (inactive) | -0.587 | -0.377
11 | COCCOC(=O)N1C(=O)[C@@]2(c3cc(C#CCCO)ccc31)[C@H](c1ccccc1OCCO)N1[C@H](c3ccccc3)[C@H](c3ccccc3)OC(=O)[C@H]1[C@@H]2C(=O)N1CCN(c2ncccn2)CC1 | -0.0071 | 1.42 (inactive) | -0.285 (inactive) | -0.465 (inactive) | 1.6 (inactive) | 2.18 (inactive) | -0.0933 (inactive) | -0.27 (inactive) | -0.803 | -0.0304
12 | C=CCC(OC(C)=O)[C@@H]1[C@@H](N(Cc2ccc(-c3ccccc3)cc2)C(=O)Cc2ccc(F)cc2)c2cc(OCCCO)ccc2N1C(=O)c1ccc2ccccc2n1 (stereo not given in full) | 1.29 | -0.186 (inactive) | 1.08 (inactive) | -0.203 (inactive) | -0.619 (inactive) | -0.452 (inactive) | 0.918 (inactive) | 0.761 (inactive) | 0.893 | 0.103
13 | COCCOC(=O)N1C(=O)[C@@]2(c3cc(C#CCNC(N)=O)ccc31)[C@H](c1ccccc1OCCO)N1[C@H](c3ccccc3)[C@H](c3ccccc3)OC(=O)[C@H]1[C@@H]2C(N)=O | -0.554 | 1.91 (inactive) | -0.279 (inactive) | 1.39 (inactive) | 0.971 (inactive) | 2.64 (inactive) | -0.144 (inactive) | -0.375 (inactive) | 0.138 | -0.0525
14 | C[C@]1(C(=O)NCc2ccccc2)c2ccccc2C(=O)N(Cc2cc(F)cc(C(F)(F)F)c2)[C@H]1c1ccc(CO)cc1 | -0.555 | -0.276 (inactive) | -0.179 (inactive) | 0.225 (inactive) | 0.155 (inactive) | 0.179 (inactive) | 1.2 (inactive) | 1.6 (inactive) | 0.0748 | 0.0256
15 | NCCCCCNC(=O)[C@H]1C[C@H]2C(=O)NCC(=O)N2[C@H]1c1cccc(OCCO)c1 | 0.871 | -0.0725 (inactive) | 0.998 (inactive) | -0.355 (inactive) | -0.242 (inactive) | 0.0993 (inactive) | 1.07 (inactive) | 1.23 (inactive) | 0.616 | -0.119
16 | COCCOC(=O)N1C(=O)[C@@]2(c3cc(C#CCC(C(=O)OC)C(=O)OC)ccc31)[C@H](C(=O)N1CCCCCCC1)[C@H]1C(=O)O[C@H](c3ccccc3)[C@H](c3ccccc3)N1[C@@H]2c1ccc(OCCO)cc1 | 2.14 | 0.905 (inactive) | 0.281 (inactive) | -0.352 (inactive) | 1.3 (inactive) | 2.41 (inactive) | 0.027 (inactive) | 0.271 (inactive) | 0.437 | 0.611
17 | COc1ccc([Si](C)(C)[C@H]2[C@H](CCn3cc([C@H](O)c4ccccc4)nn3)O[C@@]3(C(=O)N(Cc4cccc(N5CCC5=O)c4)c4ccccc43)[C@@H]2C)cc1 | 0.429 | -1.53 (inactive) | -0.85 (inactive) | -1.21 (inactive) | 1.59 (inactive) | -0.101 (inactive) | 0.898 (inactive) | 1.02 (inactive) | 0.388 | 0.166
18 | COC(=O)[C@@]1(Cc2ccc(OC)cc2)[C@H]2c3cc(C(=O)N(C)C)n(Cc4c(OC)[nH]cc(C)c4=O)c3C[C@H]2CN1C(=O)c1ccccc1 | -0.672 | 0.87 (inactive) | -2.62 (inactive) | -0.967 (inactive) | 0.7 (inactive) | -0.838 (inactive) | 0.0795 (inactive) | 0.574 (inactive) | -1.93 | 0.295
19 | COCCOC(=O)N1C(=O)[C@@]2(c3cc(C#CCNC(N)=O)ccc31)[C@H](C(=O)N1CCN(c3ncccn3)CC1)[C@H]1C(=O)O[C@H](c3ccccc3)[C@H](c3ccccc3)N1[C@@H]2c1ccccc1OCCO | 0.841 | 2.3 (inactive) | 0.0815 (inactive) | 0.373 (inactive) | 0.669 (inactive) | 3.47 (inactive) | 0.559 (inactive) | -0.438 (inactive) | 0.147 | 0.0611
20 | C=CC[C@]1(C(=O)N2CCOCC2)N=C(c2ccc(OCCCO)cc2)O[C@H]1c1ccccc1 | 0.318 | -1.4 (inactive) | -0.0524 (inactive) | 0.373 (inactive) | 1.17 (inactive) | -0.594 (inactive) | 0.14 (inactive) | 0.122 (inactive) | 0.335 | -0.031
21 | COc1ccc(C(O)C2C=CC3C(=O)N(C)C(=O)C3N2Nc2ccccc2)cc1OCc1ccccc1 (stereo not given) | 0.043 | -12.9 (active) | -0.157 (inactive) | 0.669 (inactive) | 1.03 (inactive) | 1.17 (inactive) | -1.02 (inactive) | -1.05 (inactive) | -0.543 | 0.209
22 | O=C1N(CCS(=O)(=O)c2ccccc2)Cc2ccccc2C[C@]12N=C(c1ccc(OCCCO)cc1)O[C@@H]2c1ccccc1 | -1.08 | 1.07 (inactive) | -2.68 (inactive) | -1.48 (inactive) | 0.0658 (inactive) | 1.52 (inactive) | -0.0937 (inactive) | 1.28 (inactive) | -1.99 | 0.0191

From PubChem BioAssay
